# Source: the supplement of paper PMC11732987, “Enantioselective OTUD7B fragment discovery through chemoproteomics screening and high-throughput optimisation” (Communications Chemistry, 2025)
# A number with no mark means an inactive call.
# What was measured:
# Test in all cases: log2 ratio of Biotin-Ahx-Ub-VS probe labelling (fragment/DMSO); higher = less target engagement (more negative = stronger competition), active = hit call of the paper (q ≤ 0.05, log2 ratio ≤ -1)
# Conditions in all cases: compound concentration: 200 uM; treatment time: 3 h
# [1] = molecular target: T1, ALG13 (UniProt Q9NP73)
# T1 sequence (whole entry): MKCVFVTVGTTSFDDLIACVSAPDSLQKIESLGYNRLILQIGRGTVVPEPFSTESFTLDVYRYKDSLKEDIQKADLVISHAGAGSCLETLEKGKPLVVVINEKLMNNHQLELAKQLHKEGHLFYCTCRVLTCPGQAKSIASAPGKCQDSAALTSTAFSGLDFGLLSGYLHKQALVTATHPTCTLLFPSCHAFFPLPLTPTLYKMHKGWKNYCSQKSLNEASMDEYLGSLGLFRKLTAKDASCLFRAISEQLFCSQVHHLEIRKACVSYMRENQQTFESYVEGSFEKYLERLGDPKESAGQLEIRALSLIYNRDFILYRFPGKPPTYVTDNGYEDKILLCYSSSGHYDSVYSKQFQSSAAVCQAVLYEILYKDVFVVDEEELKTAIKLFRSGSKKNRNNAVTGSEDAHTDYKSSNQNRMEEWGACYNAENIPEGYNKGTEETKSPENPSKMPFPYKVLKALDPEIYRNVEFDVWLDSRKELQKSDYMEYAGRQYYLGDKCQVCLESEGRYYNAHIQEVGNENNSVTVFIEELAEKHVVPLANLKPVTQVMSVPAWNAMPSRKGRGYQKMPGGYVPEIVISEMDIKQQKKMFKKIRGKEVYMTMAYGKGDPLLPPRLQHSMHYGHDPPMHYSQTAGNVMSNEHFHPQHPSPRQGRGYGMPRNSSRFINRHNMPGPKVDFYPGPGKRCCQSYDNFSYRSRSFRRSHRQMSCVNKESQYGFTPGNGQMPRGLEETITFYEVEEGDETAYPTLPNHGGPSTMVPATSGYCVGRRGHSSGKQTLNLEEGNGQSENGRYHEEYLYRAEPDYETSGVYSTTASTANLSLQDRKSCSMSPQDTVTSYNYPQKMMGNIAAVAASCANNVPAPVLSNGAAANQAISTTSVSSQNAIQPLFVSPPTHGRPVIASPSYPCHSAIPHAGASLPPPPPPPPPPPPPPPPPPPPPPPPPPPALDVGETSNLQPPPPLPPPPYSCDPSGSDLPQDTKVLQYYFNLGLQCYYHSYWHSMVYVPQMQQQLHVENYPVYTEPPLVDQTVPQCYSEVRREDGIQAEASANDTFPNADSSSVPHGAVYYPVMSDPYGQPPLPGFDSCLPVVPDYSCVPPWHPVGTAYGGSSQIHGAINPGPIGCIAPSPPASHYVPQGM
# In short: (§1)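 Fragment (200 µM) or vehicle was incubated for 3 h with triplicate HEK293T lysate samples of 495 µg, which were then treated with Biotin-Ahx-Ub-VS at 0.5 µM final for 1 h. Labelled DUBs were enriched on NeutrAvidin, digested with LysC and trypsin, and analysed by diaPASEF LC-MS/MS. Values are average log2 fragment/vehicle ratios from an unpaired t-test on global-median-normalised Spectronaut label-free quantities, using proteins with ≥2 unique peptides.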
# [2] = molecular target: ATXN3 (UniProt P54252)
# Sequence of ATXN3 (P54252 whole entry): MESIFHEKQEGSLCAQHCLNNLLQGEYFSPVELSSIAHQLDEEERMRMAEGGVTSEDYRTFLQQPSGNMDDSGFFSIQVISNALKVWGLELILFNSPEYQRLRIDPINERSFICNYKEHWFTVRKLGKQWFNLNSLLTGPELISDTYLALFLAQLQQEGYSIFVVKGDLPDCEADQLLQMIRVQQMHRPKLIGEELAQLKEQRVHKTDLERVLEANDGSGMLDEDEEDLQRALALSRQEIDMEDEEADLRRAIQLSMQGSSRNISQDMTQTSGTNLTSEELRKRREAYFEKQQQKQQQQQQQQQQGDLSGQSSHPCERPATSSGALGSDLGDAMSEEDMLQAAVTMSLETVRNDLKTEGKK
# In short: as §1
# [3] = molecular target: T2, BAP1 (UniProt Q92560)
# T2 sequence (whole entry): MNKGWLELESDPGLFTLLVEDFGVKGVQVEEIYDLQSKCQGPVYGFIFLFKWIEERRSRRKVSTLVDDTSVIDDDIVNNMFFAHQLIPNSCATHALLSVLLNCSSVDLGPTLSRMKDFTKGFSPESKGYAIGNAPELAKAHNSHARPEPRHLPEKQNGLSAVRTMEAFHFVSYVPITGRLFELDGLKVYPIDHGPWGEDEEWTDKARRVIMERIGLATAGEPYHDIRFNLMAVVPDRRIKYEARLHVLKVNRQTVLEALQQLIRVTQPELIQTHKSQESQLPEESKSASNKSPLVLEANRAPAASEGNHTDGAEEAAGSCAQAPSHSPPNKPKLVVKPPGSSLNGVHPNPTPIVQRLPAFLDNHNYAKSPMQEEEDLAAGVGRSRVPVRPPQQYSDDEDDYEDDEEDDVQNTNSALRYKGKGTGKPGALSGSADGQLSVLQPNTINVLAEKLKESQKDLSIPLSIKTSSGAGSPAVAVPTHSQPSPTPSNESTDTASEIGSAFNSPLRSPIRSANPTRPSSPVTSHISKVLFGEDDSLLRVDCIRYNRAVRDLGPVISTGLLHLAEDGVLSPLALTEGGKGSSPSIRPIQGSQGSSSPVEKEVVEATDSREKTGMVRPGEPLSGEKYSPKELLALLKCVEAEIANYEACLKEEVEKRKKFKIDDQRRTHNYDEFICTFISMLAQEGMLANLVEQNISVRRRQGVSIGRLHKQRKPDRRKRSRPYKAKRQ
# In short: as §1
# [4] = molecular target: EIF3F (UniProt O00303)
# Sequence of EIF3F (O00303 whole entry): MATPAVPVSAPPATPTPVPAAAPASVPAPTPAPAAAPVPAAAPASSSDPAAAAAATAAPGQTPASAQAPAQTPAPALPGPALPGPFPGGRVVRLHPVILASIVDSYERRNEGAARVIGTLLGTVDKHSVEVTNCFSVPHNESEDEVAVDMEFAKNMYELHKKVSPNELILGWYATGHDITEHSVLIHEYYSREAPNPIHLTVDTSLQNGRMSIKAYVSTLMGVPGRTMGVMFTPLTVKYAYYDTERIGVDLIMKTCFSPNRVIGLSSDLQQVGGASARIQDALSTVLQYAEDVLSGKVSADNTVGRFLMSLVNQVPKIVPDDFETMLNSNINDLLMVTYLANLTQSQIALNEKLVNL
# In short: as §1
# [5] = molecular target: EIF3H (UniProt O15372)
# Sequence of EIF3H (O15372 whole entry): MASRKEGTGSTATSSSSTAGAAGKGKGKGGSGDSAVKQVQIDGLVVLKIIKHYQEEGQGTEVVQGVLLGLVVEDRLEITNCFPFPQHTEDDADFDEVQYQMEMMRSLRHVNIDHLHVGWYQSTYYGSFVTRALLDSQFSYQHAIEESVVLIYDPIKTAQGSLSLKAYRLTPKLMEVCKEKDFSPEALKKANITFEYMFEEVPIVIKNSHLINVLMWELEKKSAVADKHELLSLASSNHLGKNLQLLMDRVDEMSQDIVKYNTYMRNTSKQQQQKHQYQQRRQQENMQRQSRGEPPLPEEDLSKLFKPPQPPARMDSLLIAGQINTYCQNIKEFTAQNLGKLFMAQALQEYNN
# In short: as §1
# [6] = molecular target: T3, FAM105A (UniProt Q9NUU6)
# T3 sequence (whole entry): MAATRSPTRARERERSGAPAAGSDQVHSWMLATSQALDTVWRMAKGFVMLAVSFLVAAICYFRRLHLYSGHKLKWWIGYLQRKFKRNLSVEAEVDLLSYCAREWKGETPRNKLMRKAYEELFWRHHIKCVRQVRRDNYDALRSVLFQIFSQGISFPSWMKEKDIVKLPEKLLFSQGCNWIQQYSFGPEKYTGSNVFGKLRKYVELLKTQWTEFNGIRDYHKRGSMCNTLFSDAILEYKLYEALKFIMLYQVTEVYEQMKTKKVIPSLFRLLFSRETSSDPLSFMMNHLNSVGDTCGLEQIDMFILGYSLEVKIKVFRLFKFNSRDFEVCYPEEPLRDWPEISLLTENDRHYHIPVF
# In short: as §1
# [7] = molecular target: OTUB1 (UniProt Q96FW1)
# Sequence of OTUB1 (Q96FW1 whole entry): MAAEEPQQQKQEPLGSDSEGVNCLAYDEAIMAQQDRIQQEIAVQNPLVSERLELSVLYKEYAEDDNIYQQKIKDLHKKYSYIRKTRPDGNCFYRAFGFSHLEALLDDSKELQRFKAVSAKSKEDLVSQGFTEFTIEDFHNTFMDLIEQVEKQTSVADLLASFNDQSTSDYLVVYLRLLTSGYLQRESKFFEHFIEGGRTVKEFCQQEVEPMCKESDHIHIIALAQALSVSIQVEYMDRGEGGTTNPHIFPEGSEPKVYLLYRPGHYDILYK
# In short: as §1
# [8] = molecular target: T4, OTUD4 (UniProt Q01804)
# T4 sequence (whole entry): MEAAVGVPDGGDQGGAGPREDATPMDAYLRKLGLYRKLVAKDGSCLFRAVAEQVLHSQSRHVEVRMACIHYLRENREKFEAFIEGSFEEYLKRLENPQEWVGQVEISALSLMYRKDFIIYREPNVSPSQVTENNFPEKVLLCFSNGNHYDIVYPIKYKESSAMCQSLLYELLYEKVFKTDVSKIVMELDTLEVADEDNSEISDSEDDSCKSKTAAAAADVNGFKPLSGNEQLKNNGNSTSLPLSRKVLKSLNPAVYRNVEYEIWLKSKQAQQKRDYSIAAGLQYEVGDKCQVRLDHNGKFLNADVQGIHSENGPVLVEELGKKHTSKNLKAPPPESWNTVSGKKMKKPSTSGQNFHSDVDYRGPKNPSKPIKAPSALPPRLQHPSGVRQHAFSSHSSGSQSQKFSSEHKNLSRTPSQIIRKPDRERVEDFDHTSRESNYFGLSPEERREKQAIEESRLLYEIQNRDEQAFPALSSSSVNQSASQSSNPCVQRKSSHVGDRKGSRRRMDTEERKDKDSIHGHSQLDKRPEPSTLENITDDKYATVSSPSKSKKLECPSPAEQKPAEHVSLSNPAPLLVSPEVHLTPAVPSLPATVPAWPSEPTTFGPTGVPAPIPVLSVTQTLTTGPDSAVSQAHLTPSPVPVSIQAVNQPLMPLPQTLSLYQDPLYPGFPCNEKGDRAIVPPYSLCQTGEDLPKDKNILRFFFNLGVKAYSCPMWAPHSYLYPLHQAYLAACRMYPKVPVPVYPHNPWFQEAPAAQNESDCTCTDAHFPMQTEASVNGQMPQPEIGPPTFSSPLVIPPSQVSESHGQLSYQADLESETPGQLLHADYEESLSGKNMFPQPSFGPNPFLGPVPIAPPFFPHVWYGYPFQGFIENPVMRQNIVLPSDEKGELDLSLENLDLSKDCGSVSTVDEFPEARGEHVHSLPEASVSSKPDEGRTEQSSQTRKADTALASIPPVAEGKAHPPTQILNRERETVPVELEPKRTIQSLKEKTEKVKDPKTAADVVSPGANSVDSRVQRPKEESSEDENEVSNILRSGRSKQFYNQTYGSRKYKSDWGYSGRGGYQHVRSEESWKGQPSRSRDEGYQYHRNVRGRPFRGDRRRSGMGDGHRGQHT
# In short: as §1
# [9] = molecular target: T5, OTUD5 (UniProt Q96G74)
# T5 sequence (whole entry): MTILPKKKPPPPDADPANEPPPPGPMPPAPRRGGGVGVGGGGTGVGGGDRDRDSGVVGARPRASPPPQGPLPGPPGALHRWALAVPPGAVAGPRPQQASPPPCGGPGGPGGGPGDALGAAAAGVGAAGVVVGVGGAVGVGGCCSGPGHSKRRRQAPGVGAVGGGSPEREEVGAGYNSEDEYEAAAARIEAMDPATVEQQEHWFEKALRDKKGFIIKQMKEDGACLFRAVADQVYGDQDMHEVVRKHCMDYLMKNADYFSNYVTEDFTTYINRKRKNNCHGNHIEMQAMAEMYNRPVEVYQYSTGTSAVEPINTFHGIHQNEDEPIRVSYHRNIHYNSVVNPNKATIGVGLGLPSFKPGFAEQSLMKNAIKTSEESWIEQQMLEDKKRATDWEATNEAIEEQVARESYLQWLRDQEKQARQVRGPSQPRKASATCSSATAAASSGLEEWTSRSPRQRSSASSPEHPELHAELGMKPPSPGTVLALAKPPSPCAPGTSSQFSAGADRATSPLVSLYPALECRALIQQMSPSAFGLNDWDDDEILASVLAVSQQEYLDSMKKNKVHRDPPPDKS
# In short: as §1
structure (smiles),measurement,setting,value
Cc1ccc(N2CCC(NC(=O)CCl)C2=O)cc1 (centres undefined),log2 ratio of Biotin-Ahx-Ub-VS probe labelling,[1],-0.511
same,log2 ratio of Biotin-Ahx-Ub-VS probe labelling,[2],-0.0941
same,log2 ratio of Biotin-Ahx-Ub-VS probe labelling,[3],-2.46 (active)
same,log2 ratio of Biotin-Ahx-Ub-VS probe labelling,[4],0.043
same,log2 ratio of Biotin-Ahx-Ub-VS probe labelling,[5],-0.278
same,log2 ratio of Biotin-Ahx-Ub-VS probe labelling,[6],0.0934
same,log2 ratio of Biotin-Ahx-Ub-VS probe labelling,[7],0.0513
same,log2 ratio of Biotin-Ahx-Ub-VS probe labelling,[8],0.0319
same,log2 ratio of Biotin-Ahx-Ub-VS probe labelling,[9],0.0904
